Test results: article PMC4336329 (PLoS ONE, 2015)
Hit rate of the full screen: of about 310,000 compounds, about 14,000 (4.5%) showed an effect of 50% or more. The effect is printed as a negative number. The sample holds strong results, similar compounds and a random draw of the others, so the mix is not that of the screen.

Biological target: human ether-à-go-go-related gene (hERG) potassium channel (human, UniProt Q12809)
Test: primary screen, population patch clamp on CHO cells stably expressing hERG; higher = less effect of the substance
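Also: peak tail current of the secondary pulse compared with the same well before compound.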

human ether-à-go-go-related gene (hERG) potassium channel, sequence (Q12809 whole entry, looked up): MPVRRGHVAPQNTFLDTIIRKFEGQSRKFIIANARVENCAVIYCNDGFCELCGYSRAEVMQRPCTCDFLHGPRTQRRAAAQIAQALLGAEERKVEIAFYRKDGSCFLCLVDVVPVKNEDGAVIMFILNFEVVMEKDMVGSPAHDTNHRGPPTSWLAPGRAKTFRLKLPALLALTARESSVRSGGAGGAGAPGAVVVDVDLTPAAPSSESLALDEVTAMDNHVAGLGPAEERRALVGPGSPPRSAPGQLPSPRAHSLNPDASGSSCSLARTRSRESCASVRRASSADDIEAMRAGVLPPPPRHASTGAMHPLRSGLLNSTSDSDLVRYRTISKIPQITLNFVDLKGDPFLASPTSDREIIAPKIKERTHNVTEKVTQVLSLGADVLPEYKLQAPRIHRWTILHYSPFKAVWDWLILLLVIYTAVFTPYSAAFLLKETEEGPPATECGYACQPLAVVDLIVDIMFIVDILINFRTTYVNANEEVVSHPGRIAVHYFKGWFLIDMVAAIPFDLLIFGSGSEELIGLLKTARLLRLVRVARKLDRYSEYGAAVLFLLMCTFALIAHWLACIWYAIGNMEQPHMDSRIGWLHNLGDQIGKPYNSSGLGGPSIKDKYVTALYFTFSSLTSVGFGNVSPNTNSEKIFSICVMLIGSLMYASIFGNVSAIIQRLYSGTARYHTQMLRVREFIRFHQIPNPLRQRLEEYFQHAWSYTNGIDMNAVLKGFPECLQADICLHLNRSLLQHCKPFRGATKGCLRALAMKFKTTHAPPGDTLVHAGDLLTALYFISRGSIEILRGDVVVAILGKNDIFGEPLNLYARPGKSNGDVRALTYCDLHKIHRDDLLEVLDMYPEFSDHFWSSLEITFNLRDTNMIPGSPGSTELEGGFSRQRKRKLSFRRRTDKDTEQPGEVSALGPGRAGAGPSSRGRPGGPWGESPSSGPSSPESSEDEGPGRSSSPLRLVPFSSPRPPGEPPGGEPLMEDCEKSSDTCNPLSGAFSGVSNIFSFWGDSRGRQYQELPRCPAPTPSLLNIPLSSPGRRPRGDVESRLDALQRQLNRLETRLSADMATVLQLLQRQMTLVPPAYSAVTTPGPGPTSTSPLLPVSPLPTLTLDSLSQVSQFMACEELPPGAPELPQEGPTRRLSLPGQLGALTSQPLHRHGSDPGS

| SMILES | hERG current change (%, negative = inhibition) at 10uM [%] |
| --- | --- |
| CCc1cc2c3c(c1)C(C)CC(C)(C)N3C(=O)C2=O (stereo not shown) | -15.6 |
| O=C(NCCNC(=O)c1ccccn1)c1ccccc1 | 11.7 |
| CCOC(=O)N1CCN(C(=O)C2CCC(CNS(=O)(=O)c3ccccc3)CC2)CC1 (stereo not shown) | 3.18 |
| O=C(COc1ccc(Br)cc1)N1CCN(C2CCCC2)CC1 | -63.6 |
| CCN(CC)c1ccc(/C=N/NC(=S)NCc2ccccc2)c(O)c1 | 12 |
| CCOCCCNC(=O)CN1CCN(S(=O)(=O)c2ccc3c(c2)CCC3)CC1 | 3.99 |
| CC(=O)Nc1ccc(NC(=O)C(C)OC(=O)c2c(C)nn(-c3ccccc3)c2Cl)cc1 (stereo not shown) | -14.8 |
| C=CCN(CC=C)C(=S)NCCc1ccc(OC)c(OC)c1 | -3.41 |
| O=C1CCC2S/C(=C/Nc3ccc(C(F)(F)F)cc3)C(=O)N12 (stereo not shown) | -52.2 |
| COc1cccc(C(=O)Nc2ccc(N3CCN(C(=O)c4cccs4)CC3)cc2)c1 | -19.7 |
| O=C(c1ccc(Cl)cc1)C1CCCN(Cc2cccc3ncccc23)C1 (stereo not shown) | -52.1 |
| COc1ccc(-n2c(C)cc(C(=O)CSc3nnc(-c4ccoc4C)n3C)c2C)cc1 | -31.1 |
| CCOc1ccccc1C(=O)N1CCC(C(=O)c2ccc(F)cc2)CC1 | -25.2 |
| COc1ccc(-n2nc(C(=O)NCc3ccco3)c3ccccc3c2=O)cc1 | -17.1 |
| CC1CCN(C(=O)c2[nH]cnc2C(=O)NC2CCN(C(=O)OC(C)(C)C)CC2)CC1 | 9.62 |
| O=C(COc1cc(Cl)c(Cl)cc1Cl)N1CCN(c2ccccn2)CC1 | 16 |
| O=C(O)c1cccc(CSc2nc(-c3ccccc3)cc(C(F)(F)F)n2)c1 | 0.347 |
| Cc1c(NC(=O)c2cccs2)c(=O)n(-c2ccccc2)n1C | 3.8 |
| Nc1cc(Cl)ccc1N1CCOCC1 | -1.57 |
| C=CCNC(=O)c1onc(CS(=O)(=O)c2cc(C)cc(C)c2)c1C(=O)NCC=C | -8.18 |
| COc1ccc(CNC(=O)[C@@H](NC(=O)C2CCN(C(=O)[C@@H]3CCCN3C(=O)OC(C)(C)C)CC2)C(C)C)cc1 | -9.4 |
| CCOC(=O)C1(Cc2cccc(OC)c2)CCN(CCO)CC1 | -54.3 |

| SMILES | hERG current change (%, negative = inhibition) at 10uM [%] |
| --- | --- |
| Cc1cc(S(=O)(=O)NCC(C)C)ccc1OCC(=O)N1CCN(Cc2ccccc2)CC1 | -35.2 |
| O=C(O)C1C2CCC(C2)C1C(=O)NCc1ccco1 (stereo not shown) | -8.3 |
| CCOc1ccc(Nc2cc(C)nc3ccc(C)cc23)cc1 | -69.6 |
| COc1cc(NC(=O)c2ccc3c(SCC(=O)O)c4c(nc3c2)CCCC4)cc(OC)c1OC | 12.3 |
| CCN1CCCC1CN(Cc1cc2cc(C)ccc2[nH]c1=O)C(=O)Nc1ccccc1OC (stereo not shown) | -60 |
| C/C(=N\Nc1ccccn1)c1ccc(C#N)cc1 | -19.3 |
| COc1cc(/C=C2/SC(=S)N(CC(=O)O)C2=O)ccc1OCC(=O)Nc1ccc(C)c(C)c1 | -6.69 |
| COc1ccc(C(=O)NC(=S)Nc2ccc(N3CCN(C(C)=O)CC3)cc2)cc1[N+](=O)[O-] | -2.14 |
| O=C(Nc1ccccc1)c1c(O)[nH]c(=O)[nH]c1=O | 8.67 |
| CN1CC(C(=O)c2ccc([N+](=O)[O-])cc2)C(c2ccc(Cl)cc2)C1 (stereo not shown) | -75.6 |
| CCOc1ccccc1OCCOCCN1CCN(Cc2ccccc2)CC1.O=C(O)C(=O)O | -48.5 |
| N#CC1=C(N)Oc2cc(O)ccc2C1c1cccnc1 (stereo not shown) | 27.4 |
| CCCc1cc(-n2ccnc2)n2c(nc3ccccc32)c1C#N | -29.7 |
| Cc1ccc(Sc2cc(C(=O)NCCN(C)C)c3ccccc3n2)cc1 | -93.9 |
| COc1ccc(C(=O)CCC(=O)N2CCN(c3ccc([N+](=O)[O-])cc3)CC2)cc1 | -63.8 |
| O=C(Nc1ccc2c(c1)OCO2)NC1CCN(Cc2ccccc2)CC1 | -24.8 |
| O=C(c1ccco1)N1CCN(C(=O)C2CC(=O)N(c3ccc(Cl)cc3)C2)CC1 (stereo not shown) | -75.4 |
| O=C(NNC(=O)c1ccccc1Br)c1cccc(Cl)c1 | -7.94 |
| Cc1ccc(C)c(N2CCN(C(=O)Nc3ccc4c(c3)N(C)C(=O)CS4)CC2)c1 | -21.8 |
| Cc1c(CCO)c(=O)n(-c2ccccc2)n1S(=O)(=O)c1ccc(F)cc1 | 1.37 |
| C=C1c2ccccc2NC(=S)N1Cc1ccc2c(c1)OCO2 | 27.5 |
| COc1ccc(NC(=O)C23CC4CC(C2)CC(n2cnc(Br)n2)(C4)C3)c(C)c1 | -9.06 |

| SMILES | hERG current change (%, negative = inhibition) at 10uM [%] |
| --- | --- |
| CCCCCn1c(=NC(=O)c2cccnc2)c(C#N)cc2c(=O)n3cccc(C)c3nc21 | -54.8 |
| O=C(O)COc1ccc(S(=O)(=O)NCCc2ccccc2)cc1 | 6.4 |
| Cc1sc(NC(=O)c2ccc(Br)s2)c(C(N)=O)c1C | 17.5 |
| CCc1ccccc1S(=O)(=O)Cc1ccc(C(=O)NCc2cccs2)o1 | -22.5 |
| O=C(OCc1nnc(-c2ccccc2)o1)C1CC(=O)N(CCc2ccccc2)C1 (stereo not shown) | -31 |
| COc1cccc2c(=O)cc(C)n(CC(=O)Nc3ccc(C)c(C)c3)c12 | -5.88 |
| CN1C(=O)CC(N2CCN(c3ccccn3)CC2)C1=O (stereo not shown) | 1.46 |
| S=C1NCN(Cc2cccnc2)CN1Cc1ccccc1 | 22.8 |
| Cc1cc(C)c(C)c(OCCOCCNCc2ccccc2)c1.O=C(O)C(=O)O | -54.2 |
| CSc1nc(=S)n(-c2ccccc2)c(C)c1C(C)=O | 11.9 |
| CC(C)(C)C(=O)N1CCN(c2nc3ccc(Br)cc3s2)CC1 | -8.45 |
| CC(C)(C)NC(=O)C(=O)NNC(=O)c1cccc(F)c1 | 18.1 |
| CC1=CC(C)(C)N(C(=O)CSc2nnc(N)s2)c2cc(C)c(C)cc21 | -6 |
| Cc1cc(F)ccc1S(=O)(=O)NCC(c1ccc2c(c1)OCO2)N1CCOCC1 (stereo not shown) | -16.8 |
| COc1ccc(OCc2cc(C(=O)O)c(C)o2)cc1 | 2.69 |
| O=C(CN1CCN(c2ccc([N+](=O)[O-])cc2Cl)CC1)N1CCOCC1 | -45.2 |
| O=C(Nc1ccc(Nc2ccccc2)cc1)c1c(F)c(F)c(F)c(F)c1F | 22.9 |
| O=C(COC(=O)c1ccc(F)cc1F)NCCC1=CCCCC1 | 10.6 |
| CC(=O)c1ccc(N2Cc3ccccc3C2)cc1 | -2.58 |
| COc1cccc(CC2(CO)CCCN(Cc3ccccc3Cl)C2)c1 (stereo not shown) | -31.2 |
| COC(=O)c1c(NC(=O)CC2SCC(C(=O)OC)NC2=O)sc2c1CCCC2 (stereo not shown) | -5 |
| COc1ccc(C(=O)N2CCCC(c3nc(-c4ccc(C)o4)no3)C2)cc1OC (stereo not shown) | -8.29 |

| SMILES | hERG current change (%, negative = inhibition) at 10uM [%] |
| --- | --- |
| CC1CCN(C(=O)c2ccc(-n3cnnn3)cc2)CC1 | -72.1 |
| Cc1cc(-c2ccc(C)c(S(=O)(=O)N3CCN(c4ccc(F)cc4)CC3)c2)on1 | -8.14 |
| COCCCNC(=O)c1c(N)n(Cc2ccco2)c2nc3ccccc3nc12 | -2.08 |
| CCOC(=O)N1CCN(C(=S)NC(=O)c2cc(Br)ccc2Cl)CC1 | 3.59 |
| COc1ccc(N2CCN(c3nc(Cl)nc(Nc4ccc(F)cc4)n3)CC2)cc1 | 7.8 |
| Cc1ccc(OCC(=O)N2CCN(S(=O)(=O)c3ccccc3)CC2)c([N+](=O)[O-])n1 | -45.8 |
| Fc1ccc2c(c1)C(c1ccc(N3CCOCC3)cc1)=NNC(c1cccs1)=N2 | -1.96 |
| CCN(CC)CCN(Cc1cc2ccc(C)cc2[nH]c1=O)C(=O)Nc1ccc(Cl)cc1 | -77.6 |
| O=S1(=O)CCOC[C@H](Cc2ccccc2)N1Cc1ccccc1 | -37.8 |
| CCN(C(=O)CN1C(=O)NC(c2ccccc2)(c2ccc(C)c(C)c2)C1=O)C1CCCCC1 (stereo not shown) | -33.3 |
| O=C1CCN(Cc2nnnn2CC2CCCO2)c2ccccc2N1 (stereo not shown) | 2.18 |
| COCCC(=O)N1CCC(Oc2ccc(C(=O)NCCSC)cc2)CC1 | 13.6 |
| O=[N+]([O-])c1ccc(N2CCN(S(=O)(=O)c3ccc(Cl)c(Cl)c3)CC2)cc1NCCN1CCOCC1 | 3.04 |
| COc1ccc2c(c1OC)C(=O)OC2c1c(O)n(C2CCCCC2)c(=O)[nH]c1=O (stereo not shown) | -68.8 |
| COc1ccc(N2CCN(C(c3cc(OC)ccc3OC)c3nnnn3CC3CCCO3)CC2)cc1.Cl (stereo not shown) | -9.64 |
| Cc1ccc(S(=O)(=O)c2cc3c(=O)n4ccccc4nc3n(C3CCCCC3)c2=N)cc1 | -5.93 |
| O=C(c1ccc([N+](=O)[O-])o1)N(Cc1nnc(-c2ccccc2Cl)o1)C1CC1 | -20.9 |
| O=C(O)[C@@H](c1ccccc1)N1Cc2ccccc2C1=O | 17.2 |
| CCOC(=O)c1cnc2ccc(OCC)cc2c1N1CCN(C)CC1.Cl | -47.8 |
